# Assay outcomes: PubChem, several laboratories
# This is a sample that favours compounds with a hit; in the whole collection about 3% have one here.
# EWS-Fli inh: EWS/Fli transcriptional activity inhibition; A673 NR0B1-luciferase reporter, viability-normalised; inhibition, % at 12.6 µM; hit rate 0.67% among 350,000;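 active means mean inhibition of at least 50% after viability correction, with every replicate also passing that limit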;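 further: firefly luciferase signal divided by Alamar Blue viability fluorescence both relative to DMSO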
# ABHD5 PLIN5 PPI: inhibitors of human ABHD5-perilipin-5 interaction. Q00G26+Q8WTS1. Split G. princeps luciferase complementation, luminescence, 4 h. inhibition, % at 4 µM. hit rate 0.78% among 360,000;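 active means inhibition above the mean inhibition across every tested compound plus 3 SD, cut at about 22% in these data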;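 further: 0% = DMSO only wells and the 100% control is not disclosed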
# Target sequence (Q00G26 whole entry, looked up): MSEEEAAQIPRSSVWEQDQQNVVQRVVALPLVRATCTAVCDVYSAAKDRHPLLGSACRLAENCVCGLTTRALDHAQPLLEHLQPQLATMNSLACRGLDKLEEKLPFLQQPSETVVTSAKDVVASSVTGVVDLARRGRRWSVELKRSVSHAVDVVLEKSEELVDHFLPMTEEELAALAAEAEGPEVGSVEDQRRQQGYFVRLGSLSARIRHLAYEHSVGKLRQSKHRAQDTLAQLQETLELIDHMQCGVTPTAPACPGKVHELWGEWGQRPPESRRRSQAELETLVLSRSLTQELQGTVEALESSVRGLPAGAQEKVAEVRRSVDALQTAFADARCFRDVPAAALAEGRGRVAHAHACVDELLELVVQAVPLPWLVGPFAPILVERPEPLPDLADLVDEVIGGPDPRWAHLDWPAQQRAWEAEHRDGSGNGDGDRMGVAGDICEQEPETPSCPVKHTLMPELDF
# Target sequence (Q8WTS1 whole entry, looked up): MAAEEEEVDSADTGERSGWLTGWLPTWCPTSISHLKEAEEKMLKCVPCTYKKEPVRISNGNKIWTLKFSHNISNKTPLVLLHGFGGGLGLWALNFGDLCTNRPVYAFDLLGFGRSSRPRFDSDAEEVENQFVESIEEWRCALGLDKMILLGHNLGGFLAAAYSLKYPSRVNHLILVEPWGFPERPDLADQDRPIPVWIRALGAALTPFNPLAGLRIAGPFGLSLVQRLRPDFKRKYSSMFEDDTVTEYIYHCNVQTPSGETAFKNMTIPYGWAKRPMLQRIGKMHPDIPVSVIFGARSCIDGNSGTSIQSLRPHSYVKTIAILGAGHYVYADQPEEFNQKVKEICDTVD
# Shn3 inh set2: inhibitors of Schnurri-3 3'UTR reporter in osteoblasts | Clone20 osteoblast Shn3 3'UTR firefly luciferase, 24 h | inhibition, % at 12.5 µM | hit rate 0.52% among 360,000 | AID 588674;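 active means mean inhibition of at least 75% with every replicate also reaching 75%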;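 further: 0% = median of neutral control wells and 100% = pilot-screen positive control compound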
# Peg3 promoter: inhibitors of Peg3 promoter; HeLa PEG-Prom luciferase reporter, luminescence, overnight; inhibition, % at 20 µM; hit rate 1.7% among 360,000;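 active means inhibition of at least 50% at 20 µM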
# PAX8 reporter: inhibitors of PAX8 transcriptional activity in RMG-I cells; inhibition, % at 12.6 µM; RMG-I TPO-luciferase reporter, SteadyGlo, 24 h; hit rate 1.2% among 360,000;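 active means mean replicate inhibition at least 60% with every replicate also reaching 60%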;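 further: luciferase light reporting Pax8 driven TPO promoter activity; plate controls were median of neutral control wells for no effect and mitoxantrone controls for full effect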
# TRPM1 prom inh: MITF TRPM1 promoter inhibition in SK-MEL-5 cells; SK-MEL-5 TRPM1 promoter luciferase, 24 h; inhibition, % at 12.5 µM; hit rate 0.83% among 330,000;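 active means mean inhibition across replicates of 60% or more, whatever share of single replicates reaches that level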
# The depositor's hits bear a star; / = no result shown; ! = not confirmed by another sample.
SMILES,EWS-Fli inh,ABHD5 PLIN5 PPI,Shn3 inh set2,Peg3 promoter,PAX8 reporter,TRPM1 prom inh
CC(C)CCNC(=O)C(c1ccncc1)N(Cc1cccs1)C(=O)Cn1nnc(-c2ccc(F)cc2)n1 (stereo not given),/,7.7,48.3,12.4,79.7*,76.1*
CCN(CC)CCOC(=O)c1ccc(NC(=O)CCCN2C(=O)S/C(=C/c3ccc(OC)cc3)C2=S)cc1,/,1.6,41.1,107.6*,/,24.1
CN(C)c1ccc(C(=O)N/N=C/c2cc(Br)cc(Br)c2O)cc1,6.5,-5.4,/,58.7*,8.1,/
CO[C@@H]1CN(C)C(=O)c2cc(NS(C)(=O)=O)ccc2OC[C@H](C)N(C(=O)C2CCCCC2)C[C@H]1C,-2.1,/,/,/,-22.7,/
CNC(=O)C[C@@H]1CC[C@@H]2[C@@H](COc3ccc(NC(=O)Nc4ccc(F)cc4)cc3C(=O)N2C)O1,-0.2,/,/,/,-12.6,/
COc1cccc(C(=O)Nc2ccc(F)cc2F)c1,/,0.4,-100.5,-221.8,-142.0,-28.7
C[C@H](CO)N1C[C@H](C)[C@@H](CN(C)S(=O)(=O)c2ccc(Cl)cc2)Oc2ccc(NS(=O)(=O)c3cn(C)cn3)cc2CC1=O,-9.5,/,/,/,-23.1,/
Cc1cccc(N2CCN(C(=O)c3cc(S(=O)(=O)N4CCCC4)cn3C)CC2)c1C,65.2*,1.6,13.5,11.2,27.1,/
COc1ccc(/C(C)=N/NC(=O)c2cccc(S(=O)(=O)N3CCCC3)c2)c(O)c1,-0.7,0.1,88.5*,45.2,66.0*,73.3*
O=C(N/N=C/c1ccc(F)cc1)c1c(O)c2ccccc2[nH]c1=O,-9.1,-3.3,-35.1,28.1,-10.1,62.6*
CC(SC(C)C(=O)NN=Cc1cccc(Cl)c1)C(=O)NN=Cc1cccc(Cl)c1 (stereo not given),-3.6,5.7,29.7,98.9*,3.6,6.3
COc1ccc(C(C(=O)NC2CCCCC2)N(C(=O)CCl)c2ccc(OC)cc2)cc1 (stereo not given),/,-6.9,91.8*,101.0*,/,81.5*
Nc1nc(Nc2ccccc2)sc1C(=O)c1ccccc1,-125.1,2.0,-139.3,91.1*,-67.4,-65.4
COc1ccc(C=O)cc1COc1ccc([N+](=O)[O-])c(C)c1,1.1,-4.0,-19.7,5.6,3.0,-6.6
Cc1ccc(/C=C/C(=O)c2ccc(C)cc2)cc1,/,8.0,-18.8,-196.4,/,-48.6
CCCN1[C@H](C(=O)N2CCOCC2)[C@@H](CO)[C@@H]2Cn3c(ccc(-c4ccccc4)c3=O)[C@@H]21,-9.0,/,/,/,/,/
Cc1cccc(OCC(O)Cn2c(=N)n(CCN3CCCCC3)c3ccccc32)c1 (stereo not given),/,7.3,63.5,94.9*,18.6,79.1*
CCN1CCN(Cc2ccc(NC(=O)c3cc(NC(=O)c4cc(C)on4)cc(OC)c3)cc2C(F)(F)F)CC1,9.7,8.2,-8.8,57.4*!,11.7,49.5
C[C@H]1CN([C@@H](C)CO)C(=O)c2cc(NS(=O)(=O)c3cccs3)ccc2O[C@@H]1CN(C)CC1CCCCC1,6.1,/,/,/,1.4,/
Cc1ccc(NC(=O)c2cc(S(=O)(=O)NCCC3=CCCCC3)ccc2F)cc1F,/,17.2,92.0*,24.4,9.1,14.5
CC(=O)C1=C(O)C(=O)N(CCc2ccccc2)C1c1ccccc1[N+](=O)[O-] (stereo not given),13.3,-1.9,6.7,-12.2,122.0*,2.7
C/C=C/c1ccc(C2[C@H]3CNC[C@@H]2N3Cc2cc(-c3ccccc3)on2)cc1 (stereo not given in full),-16.5,/,/,/,6.7,/
Fc1ccc(NC(=S)N2CCCN(c3ccc(C(F)(F)F)cn3)CC2)c(F)c1,1.6,-6.5,89.4*,-1.7,24.2,42.1
O=C(NCC1(c2ccccc2)CCCC1)C(=O)NCC1(c2ccccc2)CCCC1,/,-11.0,4.7,3.6,-50.5,0.0
COc1cccc(CN2CCC2(C)C(=O)Nc2cccc(Oc3ccccc3)c2)c1F (stereo not given),46.0,-4.2,7.3,52.0*,50.6,/
SMILES,EWS-Fli inh,ABHD5 PLIN5 PPI,Shn3 inh set2,Peg3 promoter,PAX8 reporter,TRPM1 prom inh
CCNC(=O)C[C@H]1C=C[C@H](NS(=O)(=O)c2ccc(C)cc2)[C@@H](CO)O1,5.1,/,/,/,-3.0,/
FC(F)Sc1ccc(-n2c(-c3ccc(Cl)cc3)c[n+]3c2CCC3)cc1,8.7,-1.1,1.8,1.9,67.3*,46.6
C[C@H](CO)N1C[C@H](C)[C@@H](CN(C)C(=O)Nc2cccc3ccccc23)Oc2ccc(NC(=O)Nc3ccc4c(c3)OCO4)cc2C1=O,11.2,/,/,/,/,/
COC(=O)c1ccccc1NC(=S)N(Cc1ccc2c(c1)OCO2)Cc1cc2ccc(C)cc2[nH]c1=O,/,-4.7,24.2,24.5,29.8,-6.5
N#Cc1nc(-c2ccc(OCc3ccc(Cl)cc3)cc2)oc1N1CCC(C(N)=O)CC1,8.4,0.8,27.4,5.6,/,-7.8
O=C(C[C@@H]1CC[C@@H]2NC[C@H](O)COC[C@H]2O1)NCCN1CCCCC1,2.8,/,/,/,-17.5,/
C[C@@H]1CN([C@H](C)CO)C(=O)c2cc(NS(=O)(=O)c3ccc(F)cc3)ccc2O[C@@H](C)CCCCO[C@H]1CN(C)Cc1ccc(C(F)(F)F)cc1,65.2*,/,/,/,113.8*,/
Cc1cc(C)c2nc(NCCCNC(=S)NCCCN(C)C)c(C#N)cc2c1,19.3,9.9,-10.6,90.9*,32.9,-1.4
C[C@H]1CN([C@@H](C)CO)C(=O)c2cc(-c3cncnc3)cnc2O[C@@H]1CN(C)C(=O)Cc1cccnc1,-4.6,/,/,/,/,/
C[C@H](O)C#Cc1ccc2c(c1)O[C@H](CN(C)Cc1ccc(-c3ccccc3)cc1)[C@@H](C)CN([C@H](C)CO)S2(=O)=O,48.8,/,/,/,79.9*,/
C[C@H](CO)N1C[C@H](C)[C@@H](CN(C)S(=O)(=O)c2cn(C)cn2)Oc2ccc(NS(=O)(=O)c3cccs3)cc2CC1=O,-4.9,/,/,/,-15.4,/
COc1ccc(S(=O)(=O)Nc2ccc3c(c2)CC(=O)N([C@@H](C)CO)C[C@@H](C)[C@H](CN(C)Cc2ccc(C(F)(F)F)cc2)O3)cc1,41.7,/,/,/,110.7*,/
COc1ccccc1-[n+]1c(C)cc(/C=C2\Sc3ccccc3N2C)cc1C,39.5,12.5,77.6,67.3*,67.0*,92.5*
C=CCn1c(Sc2ncc([N+](=O)[O-])s2)n[nH]c1=O,36.9,4.0,5.2,102.2*,41.0,82.1*
Cc1ccc(S(=O)(=O)N(C)C[C@H]2Oc3ccc(NC(=O)Cc4ccccc4)cc3CC(=O)N([C@H](C)CO)C[C@H]2C)cc1,-10.1,/,/,/,-17.7,/
COc1ccc(NC(=O)Nc2ccc3c(c2)CC(=O)N([C@H](C)CO)C[C@H](C)[C@@H](CN(C)Cc2ccc(-c4ccccc4)cc2)O3)cc1,14.9,/,/,/,68.2*,/
COc1ccccc1-c1ccc(C2[C@@H]3CN(S(=O)(=O)c4ccccc4)C[C@H]2N3)cc1 (stereo not given in full),53.3*,/,/,/,-2.5,/
C[C@@H]1CN([C@H](C)CO)C(=O)c2cc(C#CC3CC3)cnc2O[C@H]1CN(C)C(=O)c1ccncc1,-6.8,/,/,/,/,/
CNC(=O)C[C@@H]1CC[C@H]2[C@@H](COc3ccc(NC(=O)Nc4ccc(C)cc4)cc3C(=O)N2C)O1,-26.9,/,/,/,-11.0,/
Cc1noc(C)c1NC(=O)N(C)C[C@@H]1OCCCC[C@H](C)Oc2ccc(N(C)C)cc2C(=O)N([C@@H](C)CO)C[C@@H]1C,0.5,/,/,/,-7.1,/
COc1cc(-c2csc(N3CCOCC3)n2)cc(OC)c1OC,/,7.7,6.2,-9.3,/,5.7
